{"source": "PubChem BioAssay AID449764", "about": "(Southern Research Specialized Biocontainment Screening …, 2010)", "note": "About 1,700 (74%) of roughly 2,300 compounds were called active. The set was probably picked from earlier hits. This is one part of the list. Results with a measured potency or affinity are listed apart. A number with no mark means an inactive call. The rule behind the calls is not given here.", "data": [{"test": "Mycobacterium tuberculosis H37Rv growth inhibition, no glycerol, confirmatory dose response (AID 449764);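 note: growth read after 7 days of incubation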", "conditions": "series mostly up to 100 µM; inhibition: at the top concentration", "units": {"inhibition": "%"}, "values": [{"smiles": "Nn1c(SCc2ccccc2)nc2ccccc21", "inhibition": -6.86}, {"smiles": "COc1ccc(-c2oc3ncnc(NCCCN4CCOCC4)c3c2-c2ccc(OC)cc2)cc1", "inhibition": 13.5}, {"smiles": "O=c1[nH][nH]cc1C=Nc1ccc(Oc2ccccc2)cc1", "inhibition": -7.44}, {"smiles": "COc1ccc(NC(=O)C2C3C=CC(O3)C2C(=O)NCc2cccnc2)cc1", "note": "(stereo not drawn)", "inhibition": 4.36}, {"smiles": "CC1CN(C(=S)SCC(=O)c2ccc([N+](=O)[O-])cc2)CC(C)O1", "note": "(stereo not drawn)", "inhibition": 11.2}, {"smiles": "N#CC(c1cccc(Cl)c1)c1ccc2c(C(F)(F)F)cc(C(F)(F)F)nc2n1", "note": "(stereo not drawn)", "inhibition": -3.14}, {"smiles": "CCc1n[nH]c(=S)n1/N=C/c1ccc(-c2ccc(Br)cc2)o1", "inhibition": 0.41}, {"smiles": "CCCCOC(=O)c1ccc(NC(=S)NC(=O)c2c(Br)c(C)nn2C)cc1", "inhibition": -2.35}, {"smiles": "CCn1c(SCC(=O)N(C)CCC#N)nc2cc(S(=O)(=O)N3CCOCC3)ccc21", "inhibition": 6.82}, {"smiles": "COC(=O)C1=C(C)NC(=O)/C1=C\\c1cc(C)n(-c2cccc(C)c2)c1C", "inhibition": -2.49}, {"smiles": "O=C(c1ccc(C#Cc2ccccc2)o1)N1CCN(c2ccccn2)CC1", "inhibition": 0.6}, {"smiles": "O=C(O)Cc1cnc[nH]1", "inhibition": -6.39}, {"smiles": "Cc1cc(/C=C/C(=O)O)c(C)n1-c1ccc(Cl)cc1", "inhibition": -10.7}, {"smiles": "O=C(CCN1C(=O)C2C3C=CC(C3)C2C1=O)Oc1ccc2ccccc2c1", "note": "(stereo not drawn)", "inhibition": 2.23}, {"smiles": "Cc1cc(C2=NNC(=NC3CCCCC3)SC2)c(C)n1-c1c(C)n(C)n(-c2ccccc2)c1=O", "inhibition": -2.3}, {"smiles": "COC(=O)c1cccc(OC(N)=O)c1", "inhibition": -19.5}, {"smiles": "CCOc1ccc(-n2c(O)c(/C=N/Nc3nnc(C)c(=O)[nH]3)c3ccccc3c2=O)cc1", "inhibition": 2.23}, {"smiles": "COc1cccc(NC(=O)Nc2nc(SC(C)(C)C)ns2)c1", "inhibition": 11.6}, {"smiles": "CN(C)S(=O)(=O)c1cccc(NC(=O)CCc2nc3sc4c(c3c(=O)[nH]2)CCCC4)c1", "inhibition": -3.1}, {"smiles": "Nc1ccc(-c2nc3ccc(-c4nc5ccccc5o4)cc3[nH]2)cc1", "inhibition": 13.2}, {"smiles": "CC(C)(C)c1nc(SCC(=O)Nc2nc3c(s2)CCCC3)c2ccccc2n1", "inhibition": -2.53}, {"smiles": "O=C(Nc1cc(Oc2ccccc2)cc([N+](=O)[O-])c1)C12CC3CC(C1)CC(n1cnc(Cl)n1)(C3)C2", "inhibition": 15.2}, {"smiles": "C/C(=N\\NC(=O)c1cc2c(s1)CCC(C)C2)c1ccncc1", "note": "(stereo not drawn)", "inhibition": 4.95}, {"smiles": "CCC1(c2ccccc2)NC(=O)N(CC(=O)Nc2ccc(S(=O)(=O)NC3=NCCCCC3)cc2)C1=O", "note": "(stereo not drawn)", "inhibition": -1.06}, {"smiles": "Nc1cc(C(=O)OCC(=O)NNC(=O)c2cccs2)ccc1Cl", "inhibition": 4.43}, {"smiles": "CSc1ccc(CNC(=O)C2Cc3cc(S(=O)(=O)N4CCCCC4)ccc3N2C(C)=O)cc1", "note": "(stereo not drawn)", "inhibition": 6.47}, {"smiles": "Nc1ncc2[nH]cnc2n1", "inhibition": 1.24}, {"smiles": "CCCc1ccc(OCc2ccccc2)c2c(=O)cc(C(=O)OCC)oc12", "inhibition": 2.09}, {"smiles": "O=C(COc1cc(O)c2c(=O)c3ccccc3oc2c1)OCc1ccccc1", "inhibition": 2.32}, {"smiles": "Cc1ccc(NC(=O)C2CCN(S(=O)(=O)c3ccc4c(c3)NC(=O)C(C)S4)CC2)c(Cl)c1", "note": "(stereo not drawn)", "inhibition": -2.4}, {"smiles": "O=C(c1cc([N+](=O)[O-])ccc1N1CCOCC1)N1CCN(S(=O)(=O)c2cc(Cl)ccc2Cl)CC1", "inhibition": 0.57}, {"smiles": "COc1ccc2c(C)nc(Nc3nc(C)c(C)c(=O)[nH]3)nc2c1", "inhibition": -52.9}, {"smiles": "COc1ccc(Oc2ccc(N/C=C/C(=O)C(C)(C)C)cc2)cc1", "inhibition": -1.41}, {"smiles": "COc1ccc(N/C=C/c2nc(SC)nnc2C)cc1", "inhibition": -3.67}, {"smiles": "CCCOc1ccc(C(=O)c2nc3c(n2O)CCCCC3)cc1", "inhibition": 6.51}, {"smiles": "CCCc1ncc(CN2CCCC(C(=O)Nc3ccc(-c4cccc(OC)c4)cc3)C2)cn1", "note": "(stereo not drawn)", "inhibition": 2.45}, {"smiles": "N/C(=N\\OC(=O)CCC1CCCC1)c1cccc([N+](=O)[O-])c1", "inhibition": -9.85}, {"smiles": "Cc1ccccc1C(=O)Nc1ccc(N(C)C)c2ccccc12", "inhibition": 5.34}, {"smiles": "O=C(N/N=C/c1ccc(Br)s1)c1cccs1", "inhibition": -0.24}, {"smiles": "CCn1nnc(-c2ccc(N)cc2)n1", "inhibition": -13.6}, {"smiles": "COc1ccc(C(C(O)C(=O)c2c[nH]c3ccccc23)N2CCN(c3ccc(OC)cc3)CC2)cc1", "note": "(stereo not drawn)", "inhibition": 3.98}, {"smiles": "COc1ccc(N2CN=C3SCC(=O)N3C2)cc1", "inhibition": -4.24}, {"smiles": "CCOc1ccc(NC(=S)NC23CN4CN(CN(C4)C2)C3)cc1", "inhibition": 19.1}, {"smiles": "CCOC(=O)c1ccc(OC(=O)CCCCCN=C(N)N)cc1", "inhibition": -8.62}, {"smiles": "COc1ccccc1C(=O)NC(=Nc1nc2ccccc2o1)NC(=O)c1ccccc1OC", "inhibition": 8.05}, {"smiles": "O=C(CN1CCN(c2ccc(F)cc2)CC1)N1CCC(Cc2ccccc2)CC1", "inhibition": -6.61}, {"smiles": "CC(=Nc1ccc(C)c(C)c1)C1=C(O)CSC1=O", "inhibition": -2.11}, {"smiles": "CCOc1ccc(S(=O)(=O)N2CCN(C(=O)c3cc4c(s3)CCCC4)CC2)cc1", "inhibition": -0.19}, {"smiles": "COc1ccc(NC(NC(=O)c2ccc(OC)cc2)C(Cl)(Cl)Cl)cc1", "note": "(stereo not drawn)", "inhibition": -1.34}, {"smiles": "COc1ccc(-c2ccc(=O)n(Cc3c(F)cccc3Cl)n2)cc1", "inhibition": -1.26}, {"smiles": "Cc1nc2ccc(NC(=O)N(C(C)C)C(C)C)cc2s1", "inhibition": -2.49}, {"smiles": "CCOc1[nH]n(-c2ccccc2)c(=O)c1C=Nc1ccc(OC)cc1", "inhibition": 2.32}, {"smiles": "O=C(Sc1nnc(-c2ccccc2)o1)N1c2ccccc2Sc2ccccc21", "inhibition": 14.5}]}]}
